Source: PubChem (National Center for Advancing Translational Sciences (NCATS))
An excerpt weighted towards active compounds, which were near 2.7% of everything screened.
Nrf2 block = inhibitors of Nrf2 signaling; A549 ARE-Fluc reporter, luciferase luminescence, 18-24 h; Potency, µM (top dose mostly 46 µM), for inactives: at the top dose activity change, negative = inhibition, usual class: inhibitors; 2.1% of 360,000 active; AID 504444; note: potency is the fitted concentration of half-maximal effect; % is set by controls: 0 for no effect and ±100 for the full control effect; nearly all actives have a fitted effect of over 60% in size
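Concentration-response testing used A549 ARE_Fluc cells at 5000 cells/well. Following an 18-24 h compound incubation, viability was read by fluorescence (Ex 405/Em 525) and luciferase output by luminescence.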
ALOX12 inh = ALOX12 (human) lipoxygenase inhibition; P18054; purified 12hLO, xylenol orange hydroperoxide absorbance; Potency, µM (series often up to 108 µM), for the others: at the top dose activity change, negative = inhibition, hits mostly inhibitors; 1.1% of 580,000 active; AID 1671190; note: potency is the fitted concentration of half-maximal effect; % is set by controls: 0 for no effect and ±100 for the full control effect
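Purified human 12hLO at 150 nM in 25 mM Hepes, 0.01% Triton X-100, pH 7.0, preincubated 15 min at room temperature with compound. Reaction started with 40 uM arachidonic acid, 30 min at room temperature. Hydroperoxide measured by Fe-xylenol orange, 573/405 nm absorbance ratio.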
ERG-DNA inh = ERG Ets/DNA interaction inhibition; AID 624246; 0.028% of 370,000 active; P11308; fluorescence polarization, His-ERG Ets domain / labelled DNA; Potency, µM (highest dose often 76.9 µM), inactives show at the top dose FP activity, negative = inhibition, actives largely listed as inhibitors; active = well fitted inhibition curve with a large enough effect in the polarisation, with a control signal flat; inconclusive = small, poorly fitted or top-dose-only effect, or effect the other way, or a change in a side signal; inactive = no such curve, though single readings can be large or run the other way; the % refers to the polarisation;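 note: polarization taken with two DNA probes labelled with fluorescein and Texas red; potency is the fitted concentration of half-maximal effect; % of control where 0% means no effect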
Target sequence (P11308 whole entry, looked up, the tested form may be a part): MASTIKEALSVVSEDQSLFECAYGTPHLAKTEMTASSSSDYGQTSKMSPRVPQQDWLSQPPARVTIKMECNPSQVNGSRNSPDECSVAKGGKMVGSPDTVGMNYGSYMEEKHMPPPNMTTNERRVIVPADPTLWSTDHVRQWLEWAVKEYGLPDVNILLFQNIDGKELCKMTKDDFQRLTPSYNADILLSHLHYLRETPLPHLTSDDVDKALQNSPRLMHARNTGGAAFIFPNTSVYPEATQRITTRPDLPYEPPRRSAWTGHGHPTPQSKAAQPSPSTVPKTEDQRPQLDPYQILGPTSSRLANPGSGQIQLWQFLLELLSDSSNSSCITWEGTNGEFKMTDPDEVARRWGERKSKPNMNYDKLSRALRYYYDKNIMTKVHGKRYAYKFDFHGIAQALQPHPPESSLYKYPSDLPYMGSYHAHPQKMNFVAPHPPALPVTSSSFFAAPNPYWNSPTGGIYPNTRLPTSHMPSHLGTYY
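His-tagged ERG Ets domain (1 uM in the protein solution; 300mM KCl, 50mM Tris-HCl, 1mM EDTA, 1mM DTT, pH 7.5) received compound, then a probe mix of 5 nM fluorescein-DNA and 100nM Texas-615-DNA. Fluorescence polarization was read for both dyes.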
A549 viability = A549 cytotoxicity, counter-screen for Nrf2 inhibitors; A549 ARE-Fluc cells, CellTiter-Fluor viability, 18-24 h; Potency, µM (top dose mostly 46 µM), inactives show top-dose activity change, negative = cytotoxicity, actives largely listed as inhibitors; 0.16% of 390,000 active; AID 504648; note: potency is the fitted concentration of half-maximal effect; % is set by controls: 0 for no effect and ±100 for the full control effect
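Cytotoxicity counterscreen: CellTiter-Fluor fluorescence was measured in A549 ARE_Fluc cells after 18-24 h of compound exposure in a concentration series. The subsequent BugLite luminescent read reports ARE-luciferase activity.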
LDHA block = blocks human lactate dehydrogenase A. AID 1347041. purified LDHA, NADH/diaphorase-resazurin fluorescence; hits give low values. activity change, % (values are at about 110 or 230 µM). P00338. 0.15% of 480,000 active; in the data active = activity change below about -30%; inconclusive = mostly about -25% to -30%;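 note: plate controls were DMSO wells for no effect and wells without enzyme for full effect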
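Human LDH5 (2 nM) was incubated with 0.06 mM NADH and 0.2 mM pyruvate for 5 min at room temperature in Tris pH 7.4. Remaining NADH was coupled through diaphorase/resazurin, and resorufin fluorescence was read at 0 and 20 min.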
Nrf2 ARE act = activators of Nrf2 (ARE) signaling; AREc32 ARE-luciferase reporter (MCF7-derived line), luminescence, 24 h; 0.31% of 410,000 active; Potency, µM (series often up to 46.1 µM), without a hit: at the highest dose activation, hits mostly activators; note: potency is the fitted concentration of half-maximal effect; % of control where 0% means no effect; nearly all actives have a fitted effect of over 65% in size
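AREc32 cells carrying an ARE-driven firefly luciferase, 1000 cells/well in OPTI-MEM with 5% FBS, dosed after overnight attachment and incubated 24 hr at 37 deg C. Steady-Glo luminescence read after 30 min at RT.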
* marks the source's active call; other numbers are inactive results; i = inactive; ? = inconclusive; . = no result given; [ ] = dose if it differs, or a comment. Unless noted, calls come from the whole dose curve; as a rule, active = well fitted curve in the direction sought with a large enough effect; inconclusive = small, poorly fitted or top-dose-only effect, or another doubt; inactive = no such curve, though single readings can be large; an effect the other way counts as inactive or inconclusive.

SMILES	Nrf2 block	ALOX12 inh	ERG-DNA inh	A549 viability	LDHA block	Nrf2 ARE act
C=CCS(=O)(=O)c1ccc(Br)c2ccccc12	.	9%	.	.	-5	.
CC(C)CNc1nc(-c2ccc(S(=O)(=O)N3CCOCC3)cc2)cs1	.	?	.	.	2	.
COC(=O)COc1ccc2c(C)c(-c3ccccc3)c(=O)oc2c1	.	9%	.	.	-6	.
O=C(Nc1ccc2c(c1)OCO2)c1cnccn1	?	4%	12%	-14%	-4	1%
O=C(COc1ccc(-c2ccccc2)cc1)Nc1cccnc1	16µM*	33%	-12%	-16%	0	-1%
Cc1nn(-c2ccccc2)c(C)c1/C=N/NC(=O)c1cc(C23CC4CC(CC(C4)C2)C3)[nH]n1	13µM*	i	-6%	?	-1	4%
Clc1ccccc1-c1nc(-n2ccnc2)c2ccccc2n1	.	56µM*	.	.	.	.
O=C(Nc1ccc(-c2nc3ccccc3s2)cc1)C1CCN(C(=O)c2ccco2)CC1	.	-5%	.	.	3	.
O=C(O)c1cc2c(ncc3c(=O)n(-c4ccccc4)[nH]c32)s1	.	-25%	.	.	-35*	-2%
Cc1ccc(/C=C/C(=O)Nc2ccc([N+](=O)[O-])cc2)o1	-16%	6.3µM*	-23%	-12%[1.84 µM]	-5	11%
COc1ccc(/C=N/n2c(-c3ccccc3)n[nH]c2=S)cc1	-10%	?	19%	2%	-5	3%
CN(C)/C=C/C(=O)c1ccc(F)cc1	-21%	-5%	-5%	-1%	-10	8%
COc1ccc(-c2cn3c(n2)sc2cc(C(=O)NCc4ccccc4)ccc23)cc1	7%	-17%	8%	-7%	-1	6%
CCCCC(CC)C(=O)Nc1ncc([N+](=O)[O-])s1 (stereo not drawn)	9.2µM*	-3%	6%	18µM*	-2	11%
O=C(C[C@H]1C[C@H](C(=O)N2CCOCC2)[C@@]2(CCC3CCCC3)c3[nH]c4cc(-c5ccco5)ccc4c3CCN2C1=O)NCCN1CCOCC1	?	45µM*	-1%	?	1	-2%
Cc1sc(NC(=O)c2ccc(F)cc2)c(CN2CCCCCC2)c1C	17%	?	1%	-10%	-3	13µM*
Cc1cccc(-c2noc(CCCC(=O)NC3CCCC3)n2)c1	9.2µM*	-6%	5%	2%	4	1%
NC(CC(=O)O)C(F)(F)F (stereo not drawn)	.	?	.	.	5	.
COc1ccc(OC)c(CNC(=O)CCCn2ccc3cc(S(=O)(=O)N4CCCC4)ccc32)c1	15µM*	-4%	-2%	?	0	1%
CCC(=O)N1CCc2cc(S(=O)(=O)Nc3ccc4c(c3)OCCO4)ccc21	21µM*	-20%	1%	-17%	0	1%
COc1ccc(C(=S)N2CCOCC2)cc1OC(=O)c1cccc([N+](=O)[O-])c1	0%	-17%	2%	0%	0	0%
COc1cc(/C=C(/C#N)C(=O)C(C)C)cc(Cl)c1O	.	?	.	.	-1	.
O=C(Nc1ccccc1)N1CCN(c2nc(-c3ccccc3)ns2)CC1	23µM*	0%	-3%	-14%	-6	2%
O=C(Nc1nc2ccsc2c(=O)s1)c1ccco1	?	0%	3%	-1%	-5	1.3µM*
CC12CC(c3ccccc3O1)N(C(=O)c1ccco1)C(=S)N2c1ccc(F)cc1 (stereo not drawn)	16µM*	0%	-3%	?	4	0%
SMILES	Nrf2 block	ALOX12 inh	ERG-DNA inh	A549 viability	LDHA block	Nrf2 ARE act
COc1cc2c(C(=O)N3CCN(C)CC3)c(C)n(-c3ccccc3)c2cc1Br	1%	-13%	5%	-3%	0	0%
Cn1nc(-c2ccc(OCC(=O)N3CCOCC3)cc2)c2ccccc2c1=O	.	-2%	.	.	-31*	.
CN1CCN(Cc2nc(C3(O)CCN(Cc4ccccc4C(F)(F)F)CC3)cs2)CC1	.	25%	.	.	.	.
COc1ccc2cc(COC(=O)c3nn(C)c(=O)c4ccccc34)ccc2c1	.	-37%	.	.	-5	.
O=C(NC1CCCCCC1)C1(Cc2nc3ccccc3s2)CCCC1	.	?	.	.	0	.
COc1ccccc1N(C(=O)c1snc(C(N)=O)c1N)C(C(=O)NCCC(C)C)c1ccco1 (stereo not drawn)	?	-4%	7%	-1%[1.84 µM]	-2	-1%
Clc1cccc(Cc2c(-c3ccco3)nc3ccc(Cl)cn23)c1	.	22µM*	.	.	-5	?
Cc1ccc(-c2nc(CN(C)C3CCOCC3)c(C)o2)s1	-2%	3%	-3%	4%	-9	0%
O=C(O)CNS(=O)(=O)c1ccc2c(c1)CCC2	.	?	.	.	3	.
CCN(C(=O)c1ccc2c(c1)OCO2)C12CC3CC(CC(C3)C1)C2	?	?	-16%	7%	0	0%
CCOc1ccc(CCNC(=O)c2nc(-c3cccc(F)c3)n3c2CCCCC3)cc1OCC	21µM*	-4%	1%	?	10	0%
O=S(=O)(N[C@@H]1C[C@H](Cn2cc(-c3cccnc3)nn2)[C@@H](O)[C@H]1O)c1ccccc1	.	20µM*	.	.	.	.
COc1ccc(N(CC(=O)Nc2cc(C)ccc2OC)S(=O)(=O)c2c(C)noc2C)cc1	8.2µM*	-11%	-3%	?	4	0%
FC(F)(F)c1ccccc1NC(=S)N1CCN(Cc2ccc3c(c2)OCO3)CC1	18µM*	-61%	2%	-2%	2	0%
Cc1ccsc1C(=O)C1CCCN(Cc2ccc(C#CC(C)(C)O)cc2)C1 (stereo not drawn)	.	0%	.	.	.	.
CCOc1ccc(-c2c(C(=O)N/N=C/c3ccc(C)s3)nnn2-c2nonc2N)cc1	23µM*	.	12%	-15%	0	-1%
CN(C)/C=C/C(=O)c1ccccc1	13%	1%	-5%	-7%	-2	10%
COc1ccc(C(=O)c2cc([N+](=O)[O-])ccc2N2CCN(C)CC2)cc1	10%	-11%	-7%	15µM*	-4	0%
COc1ccc(NS(=O)(=O)c2ccc(N3CCCCC3)c(N)c2)cc1	6.5µM*	?	-7%	-8%	-1	6%
COc1ccc(OCCn2c(C)nc3ccccc32)cc1	.	24%	.	.	-6	3%
O=C(COc1ccc(Cl)cc1Cl)NNC(=S)NCc1ccco1	-19%	45µM*	-2%	0%	-3	5%
CN(CC(=O)Nc1ccc(F)c(F)c1F)C(=O)CCc1nc2sc3c(c2c(=O)[nH]1)CCCC3	-23%	18µM*	6%	-4%	-3	0%
Clc1ccc2c(c1)nc(CN1CCOCC1)n2Cc1ccccc1	.	42%	.	.	4	.
Cc1ccc(C(=O)N(CCc2ccccc2)Cc2ccccc2)cc1S(=O)(=O)N1CCOCC1	?	11%	6%	-4%	2	0%
CC1CCc2c(c(-c3ccccc3)nc3ccc4ccccc4c23)C1 (stereo not drawn)	.	-1%	.	.	4	.
CCC(=O)Nc1ccc(C(=O)CSc2nnc(C3CC3)n2Cc2ccccc2)cc1	.	-17%	.	.	-11	.
